Compound activity (PubChem)
In the library only some 6.9% were active in any assay of this set; here they are far more common.
BAZ2B inh – qHTS Assay for Inhibitors of BAZ2B; AlphaScreen BAZ2B-H3K14Ac peptide displacement; Potency, µM (top dose mostly 114 µM), most hits filed as inhibitors; Bromodomain adjacent to zinc finger domain protein 2B (Homo sapiens), Q9UIF8; 4.4% of 360,000 active; also: nearly all actives have a fitted effect of over 60% in size
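In this displacement format the biotinylated H3(5-23) peptide acetylated at Lys14 serves as ligand at 50 nM, with BAZ2B at 50 nM in PBS pH 7.4 containing 0.01% Tween-20. Donor and acceptor beads are 10 ug/mL final.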
L3MBTL1 block – qHTS Assay for the Inhibitors of L3MBTL1. Lethal(3)malignant brain tumor-like protein 1 (Homo sapiens), Q9Y468. AlphaScreen L3MBTL1–H3K9me1 peptide binding. Potency, µM (top dose mostly 57.1 µM), usual class: inhibitors. 0.66% of 230,000 active; also: nearly all actives have a fitted effect of over 60% in size
Target sequence (Q9Y468 whole entry, looked up): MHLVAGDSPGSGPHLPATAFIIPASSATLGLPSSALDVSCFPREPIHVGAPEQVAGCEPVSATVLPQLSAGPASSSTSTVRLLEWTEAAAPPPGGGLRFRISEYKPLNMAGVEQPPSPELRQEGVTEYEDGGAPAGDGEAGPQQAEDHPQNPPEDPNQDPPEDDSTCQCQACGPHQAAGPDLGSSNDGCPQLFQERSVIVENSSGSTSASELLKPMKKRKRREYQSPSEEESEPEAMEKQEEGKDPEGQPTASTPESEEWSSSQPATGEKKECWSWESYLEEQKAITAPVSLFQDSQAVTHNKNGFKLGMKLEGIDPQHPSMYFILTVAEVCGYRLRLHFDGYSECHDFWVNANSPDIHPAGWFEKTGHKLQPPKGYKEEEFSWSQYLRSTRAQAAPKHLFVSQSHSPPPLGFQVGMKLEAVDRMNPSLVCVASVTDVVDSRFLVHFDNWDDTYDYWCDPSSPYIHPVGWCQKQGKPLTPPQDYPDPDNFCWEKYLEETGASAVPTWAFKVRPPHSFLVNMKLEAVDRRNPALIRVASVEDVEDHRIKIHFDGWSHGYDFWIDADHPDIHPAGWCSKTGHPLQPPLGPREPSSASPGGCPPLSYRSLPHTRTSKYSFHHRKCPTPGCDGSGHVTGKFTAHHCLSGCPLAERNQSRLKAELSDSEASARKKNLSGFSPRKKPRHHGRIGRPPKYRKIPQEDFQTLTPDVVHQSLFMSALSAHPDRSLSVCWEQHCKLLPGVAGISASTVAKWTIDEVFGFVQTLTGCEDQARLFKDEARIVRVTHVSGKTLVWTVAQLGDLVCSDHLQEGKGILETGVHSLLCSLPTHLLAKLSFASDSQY
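AlphaScreen proximity signal between nickel-chelate acceptor and streptavidin donor beads (final 10 ug/mL) reports binding of 50 nM L3MBTL1 to 75 nM biotin-H3 K9me1 peptide; complex incubated with compounds 30 min at room temperature; cefsulodin titration as control.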
VDR inh – Inhibitors of the vitamin D receptor (VDR): qHTS; Vitamin D3 receptor (Homo sapiens), P11473; VDR-SRC2-3 peptide fluorescence polarization, 2 h; Potency, µM, usual class: inhibitors; 0.93% of 400,000 active; AID 504847, 2011
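Fluorescence polarization assay of small-molecule disruption of VDR binding to coregulator peptide SRC2-3. Compounds and controls pin-transferred, then read after 2 h incubation at ambient room temperature.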
JMJD2A Tudor – qHTS Assay for Inhibitors of JMJD2A-Tudor Domain; 4.4% of 390,000 active; AlphaScreen JMJD2A-Tudor / H3K4me3 peptide binding; Potency, µM (top dose mostly 114 µM), hits mostly inhibitors; Lysine-specific demethylase 4A (Homo sapiens), O75164; also: nearly all actives have a fitted effect of over 50% in size
HP1b chromo inh – HTS for Inhibitors of HP1-beta Chromodomain Interactions with Methylated Histone Tails; AlphaScreen HP1-beta / biotin-H3K9me3 peptide binding; Potency, µM (highest dose often 114 µM), usual class: inhibitors; 0.56% of 390,000 active; also: nearly all actives have a fitted effect of over 70% in size
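Compound inhibition of the preformed complex between 50 nM HP1-beta and 50 nM biotinylated H3K9me3 peptide was read by AlphaScreen. Buffer was PBS pH 7.4 with 0.01% Tween-20. Incubations ran 30 min at room temperature, with 10 ug/mL donor/acceptor beads.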
PLK1 PBD block – qHTS for Inhibitors of PLK1-PDB (polo-like kinase 1 - polo-box domain): Primary Screen; Serine/threonine-protein kinase PLK1 (Homo sapiens), P53350; Plk1 PBD binding of FITC phosphopeptide, fluorescence polarization; Potency, µM, usual class: inhibitors; 2.8% of 360,000 active; AID 720504, 2013; also: series mostly up to about 57 µM; nearly all actives have a fitted effect of over 65% in size
USP1 UbRho – Inhibitors of USP1/UAF1: Hit Validation in Primary Assay. shares compounds with VDR inh. Ub-Rhodamine cleavage, fluorescence kinetic read. Potency, µM (series often up to 114 µM), actives largely listed as inhibitors. 50% of 50 active. AID 540327, 2011
VDR inh confirm – qHTS for Inhibitors of the vitamin D receptor (VDR): Hit Validation in Primary Screen; shares compounds with VDR inh; VDR-coactivator inhibition assay, qHTS confirmation; Potency, µM, usual class: inhibitors; 89% of 840 active; AID 602199, 2012
VDR FP fluor – qHTS for Inhibitors of the vitamin D receptor (VDR): Hit Validation using a Fluorescein Assay; Potency, µM (top dose mostly 57.1 µM), hits mostly inhibitors; AID 602200, 2012; VDR-coactivator binding, fluorescein fluorescence polarization; shares compounds with VDR inh; 48% of 840 active
VDR bla reporter – qHTS for Inhibitors of the vitamin D receptor (VDR): Hit Validation using a Beta-Lactamase Assay | shares compounds with VDR inh | VDR beta-lactamase reporter cells, FRET ratio; cells co-treated with VDR agonist LG190178 | Potency, µM (titrated, usually from 46.1 µM), most hits filed as inhibitors | 23% of 840 active | AID 602202, 2012
VDR viability – qHTS for Inhibitors of the vitamin D receptor (VDR): Hit Validation using a Cytotoxicity Assay | shares compounds with VDR inh | cytotoxicity counter-screen, cell viability, qHTS | Potency, µM (top dose mostly 48.3 µM), hits mostly cytotoxic | 18% of 840 active | AID 602204, 2012; also: nearly all actives have a fitted effect of over 75% in size
Hits are given with their value; - = inactive; ? = inconclusive; . = not tested or not shown; [ ] = dose if it differs, or a comment. Calls follow the shape of the dose curve; as a rule, active = well fitted curve in the direction sought with a large enough effect; inconclusive = small, poorly fitted or top-dose-only effect, or another doubt; inactive = no such curve, though single readings can be large; an effect the other way counts as inactive or inconclusive.

SMILES | BAZ2B inh | L3MBTL1 block | VDR inh | JMJD2A Tudor | HP1b chromo inh | PLK1 PBD block | VDR inh confirm | VDR FP fluor | VDR bla reporter | VDR viability | others
COc1ccc(Br)cc1C1NC(c2ccc3c(c2)OCO3)=CC(c2cc(Cl)ccc2O)N1 (stereo not drawn) | . | . | 50µM | 89µM | - | . | ? | ? | ? | -
Cc1c(Cc2ccc3c(c2)OCO3)sc(NC(=O)c2cccc3ccccc23)c1C(N)=O | ? | - | ? | ? | ? | 6µM | 10 | 14µM | ? | -
Cc1ccc(Sc2ccc(N3CCC(C(=O)Nc4ccc(Cl)cc4)CC3)nn2)cc1 | - | . | - | - | - | . | . | . | . | .
CCN(C(=O)CN1C(=O)CN(C)C1=O)c1cccc2ccccc12 | . | - | - | - | - | - | . | . | . | .
O=C(Cn1ncc2c(Cl)cccc21)NCc1cccc(Br)c1 | - | . | - | - | - | . | . | . | . | .
Cc1ccc(/C=C/C(=O)c2nc3ccccc3[nH]2)cc1 | - | - | ? | - | - | - | ? | ? | ? | -
CC1=NN(c2ccccc2)C(=O)/C1=C/c1ccc(Cl)cc1 | ? | ? | 79µM | ? | ? | 1.9µM | 15 | ? | - | -
CCN1C(=O)c2ccccc2Sc2ccc(NC(=O)c3ccc(C#N)cc3)cc21 | - | . | - | - | - | . | . | . | . | .
Nc1nc(NCc2ccc(Cl)c(Cl)c2)c2[nH]cnc2n1 | . | . | - | - | - | . | . | . | . | .
CCOC(=O)c1cccnc1SCC(=O)Nc1ccc(C)cc1C | - | . | - | - | - | . | . | . | . | .
CN1CCN(C(=S)C(=O)Nc2ccc(Br)cc2)CC1 | - | - | ? | 89µM | ? | 2.4µM | 4 | 3.5µM | - | -
Cc1ccc(S(=O)(=O)Nc2ccccc2C(=O)N2CCCCC2C)c(C)c1NS(C)(=O)=O (stereo not drawn) | - | . | - | - | - | - | . | . | . | .
CCOc1cc(CNC(=O)CSc2n[nH]c(-c3ccccc3)n2)cc(OCC)c1OCC | - | . | - | - | - | . | . | . | . | .
CCOc1ccc(/C=C/C(=O)c2cc(Br)ccc(=O)c2O)cc1 | 45µM | - | 50µM | 50µM | - | ? | 13 | - | - | -
CCCCN1C(=O)/C(=C/C=C2\Oc3ccccc3N2CC)SC1=S | ? | - | - | - | - | - | . | . | . | .
C=CCn1cccc(/C=C/C(=O)c2ccc(C(C)(C)C)cc2)c1=S | 11µM | 28µM | ? | 32µM | ? | - | 7.1 | 7.1µM | ? | ?
O=C1C(C2=C(O)c3ccccc3C2=O)=Nc2ccccc21 | 40µM | ? | 13µM | 32µM | ? | ? | 0.75 | ? | - | ?
Cc1ccc(CSc2nnc(-c3ccc4c(c3)OCO4)o2)cc1 | - | . | - | - | - | - | . | . | . | .
Cc1cc(C(=O)Nc2ccc3ccccc3c2)c(C)o1 | - | . | - | - | - | - | . | . | . | .
O=C(/C=C/c1ccc(Cl)cc1)c1ccc([N+](=O)[O-])o1 | - | - | 11µM | - | - | ? | 1.3 | 1µM | 7.3µM | -
Cc1cccc(C)c1NC(=O)CN(c1ccccn1)S(=O)(=O)c1ccc(F)cc1 | - | - | - | - | - | - | . | . | . | .
Cc1ccc(S(=O)(=O)Nc2ccc(O)c3ccccc23)c(C)c1 | 45µM | . | 28µM | 45µM | 50µM | 4.2µM | 11 | 10µM | - | ?
COc1ccc(NC(=O)CSc2nc(-c3ccco3)cc(C(F)(F)F)n2)cc1Cl | - | . | - | - | - | . | . | . | . | .
CC(C)(O)CN(C(=O)C(c1ccccc1)c1ccccc1)C1CCCCC1 | . | . | - | - | - | - | . | . | . | .
CC1(C)C(=O)NC2=C1C(=O)C(=O)c1ccccc12 | . | . | 45µM | . | . | . | . | . | . | . | USP1 UbRho=0.83µM
SMILES | BAZ2B inh | L3MBTL1 block | VDR inh | JMJD2A Tudor | HP1b chromo inh | PLK1 PBD block | VDR inh confirm | VDR FP fluor | VDR bla reporter | VDR viability | others
CC1=NN(c2cccc(C(=O)O)c2)C(=O)/C1=C\C=C/c1ccccc1 | ? | . | ? | ? | ? | 5.3µM | 3.2 | 3.2µM | 8.2µM | ?
COc1cc(/C=C/C(=O)Nc2nnc(CC(C)(C)C)s2)cc(OC)c1OC | - | - | 79µM | ? | ? | 8.4µM | 21 | 14µM | - | -
CCCCCCCCOc1c(OC)cc(/C=C/C(=O)N2CCN(c3ccc(C)c(C)c3)CC2)cc1OC | . | . | - | . | . | . | . | . | . | .
CC(c1ccccc1)C1CC(=O)N(c2ccccc2)C1=O (stereo not drawn) | - | - | - | - | - | - | . | . | . | .
COc1ccc(/C=C2/C(=O)N(c3ccccc3)N=C2C)cc1Br | 13µM | . | 50µM | 18µM | 22µM | 2.1µM | 9.5 | ? | - | -
CNc1ccc(Br)cc(C(=O)/C=C/c2cccc(Cl)c2Cl)c1=O | ? | ? | ? | 45µM | - | ? | 8.9 | - | 23µM | -
O=S(=O)(Nc1ccc(-c2ccc3nncn3n2)cc1)c1ccccc1Cl | - | - | - | - | - | - | . | . | . | .
Cc1ccc(NC(=O)CCS(=O)(=O)c2cccc3nsnc23)c(C)c1 | - | . | - | - | - | . | . | . | . | .
COc1ccc(Oc2ncc3nc(-c4ccc(F)cc4)c(=O)n(C[C@H]4CCCO4)c3n2)cc1 | . | . | - | . | . | . | . | . | . | .
COc1ccc(NC(=O)/C(Cl)=C(/Cl)S(=O)(=O)Cc2ccc(C)cc2)cn1 | - | . | 16µM | - | - | 21µM | 19 | 13µM | 5.8µM | 21µM
